# Assay results from article PMC4631838.
# How the values were obtained:
# Assay in all cases: cross-link between two proteins; cross-linking mass spectrometry
# [1] = target: DNA-directed RNA polymerase II subunit RPB11 (UniProt P38902)
# [2] = target: DNA-directed RNA polymerase II subunit RPB9 (UniProt P27999)
# [3] = target: DNA-directed RNA polymerases I, II, and III subunit RPABC1 (UniProt P20434)
# [4] = target: DNA-directed RNA polymerases I, II, and III subunit RPABC2 (UniProt P20435)
# [5] = target: DNA-directed RNA polymerases I, II, and III subunit RPABC3 (UniProt P20436)
# Chain of DNA-directed RNA polymerases I, II, and III subunit RPABC3 (P20436 whole entry): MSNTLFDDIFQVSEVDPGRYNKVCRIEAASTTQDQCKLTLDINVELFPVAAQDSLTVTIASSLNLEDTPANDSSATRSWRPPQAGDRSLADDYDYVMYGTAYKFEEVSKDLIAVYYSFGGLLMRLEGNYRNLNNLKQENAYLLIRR
# [6] = target: DNA-directed RNA polymerase II subunit RPB3 (UniProt P16370)
# Chain of DNA-directed RNA polymerase II subunit RPB3 (P16370 whole entry): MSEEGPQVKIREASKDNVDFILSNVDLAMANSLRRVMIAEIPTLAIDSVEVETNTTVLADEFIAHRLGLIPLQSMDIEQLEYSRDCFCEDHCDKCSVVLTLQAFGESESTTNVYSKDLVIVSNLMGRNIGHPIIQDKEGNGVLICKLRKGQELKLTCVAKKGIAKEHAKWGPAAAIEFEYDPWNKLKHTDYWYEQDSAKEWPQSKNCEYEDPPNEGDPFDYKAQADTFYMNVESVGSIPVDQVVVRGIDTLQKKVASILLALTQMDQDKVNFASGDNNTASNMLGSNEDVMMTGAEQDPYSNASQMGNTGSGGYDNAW
# [7] = target: DNA-directed RNA polymerase II subunit RPB7 (UniProt P34087)
# Chain of DNA-directed RNA polymerase II subunit RPB7 (P34087 whole entry): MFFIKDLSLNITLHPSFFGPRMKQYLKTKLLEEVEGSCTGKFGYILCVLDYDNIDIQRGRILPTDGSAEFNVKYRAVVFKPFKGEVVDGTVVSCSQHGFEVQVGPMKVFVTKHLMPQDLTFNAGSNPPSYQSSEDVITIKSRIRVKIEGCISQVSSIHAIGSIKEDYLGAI
# Chain of DNA-directed RNA polymerase II subunit RPB1, P04050 (P04050 whole entry): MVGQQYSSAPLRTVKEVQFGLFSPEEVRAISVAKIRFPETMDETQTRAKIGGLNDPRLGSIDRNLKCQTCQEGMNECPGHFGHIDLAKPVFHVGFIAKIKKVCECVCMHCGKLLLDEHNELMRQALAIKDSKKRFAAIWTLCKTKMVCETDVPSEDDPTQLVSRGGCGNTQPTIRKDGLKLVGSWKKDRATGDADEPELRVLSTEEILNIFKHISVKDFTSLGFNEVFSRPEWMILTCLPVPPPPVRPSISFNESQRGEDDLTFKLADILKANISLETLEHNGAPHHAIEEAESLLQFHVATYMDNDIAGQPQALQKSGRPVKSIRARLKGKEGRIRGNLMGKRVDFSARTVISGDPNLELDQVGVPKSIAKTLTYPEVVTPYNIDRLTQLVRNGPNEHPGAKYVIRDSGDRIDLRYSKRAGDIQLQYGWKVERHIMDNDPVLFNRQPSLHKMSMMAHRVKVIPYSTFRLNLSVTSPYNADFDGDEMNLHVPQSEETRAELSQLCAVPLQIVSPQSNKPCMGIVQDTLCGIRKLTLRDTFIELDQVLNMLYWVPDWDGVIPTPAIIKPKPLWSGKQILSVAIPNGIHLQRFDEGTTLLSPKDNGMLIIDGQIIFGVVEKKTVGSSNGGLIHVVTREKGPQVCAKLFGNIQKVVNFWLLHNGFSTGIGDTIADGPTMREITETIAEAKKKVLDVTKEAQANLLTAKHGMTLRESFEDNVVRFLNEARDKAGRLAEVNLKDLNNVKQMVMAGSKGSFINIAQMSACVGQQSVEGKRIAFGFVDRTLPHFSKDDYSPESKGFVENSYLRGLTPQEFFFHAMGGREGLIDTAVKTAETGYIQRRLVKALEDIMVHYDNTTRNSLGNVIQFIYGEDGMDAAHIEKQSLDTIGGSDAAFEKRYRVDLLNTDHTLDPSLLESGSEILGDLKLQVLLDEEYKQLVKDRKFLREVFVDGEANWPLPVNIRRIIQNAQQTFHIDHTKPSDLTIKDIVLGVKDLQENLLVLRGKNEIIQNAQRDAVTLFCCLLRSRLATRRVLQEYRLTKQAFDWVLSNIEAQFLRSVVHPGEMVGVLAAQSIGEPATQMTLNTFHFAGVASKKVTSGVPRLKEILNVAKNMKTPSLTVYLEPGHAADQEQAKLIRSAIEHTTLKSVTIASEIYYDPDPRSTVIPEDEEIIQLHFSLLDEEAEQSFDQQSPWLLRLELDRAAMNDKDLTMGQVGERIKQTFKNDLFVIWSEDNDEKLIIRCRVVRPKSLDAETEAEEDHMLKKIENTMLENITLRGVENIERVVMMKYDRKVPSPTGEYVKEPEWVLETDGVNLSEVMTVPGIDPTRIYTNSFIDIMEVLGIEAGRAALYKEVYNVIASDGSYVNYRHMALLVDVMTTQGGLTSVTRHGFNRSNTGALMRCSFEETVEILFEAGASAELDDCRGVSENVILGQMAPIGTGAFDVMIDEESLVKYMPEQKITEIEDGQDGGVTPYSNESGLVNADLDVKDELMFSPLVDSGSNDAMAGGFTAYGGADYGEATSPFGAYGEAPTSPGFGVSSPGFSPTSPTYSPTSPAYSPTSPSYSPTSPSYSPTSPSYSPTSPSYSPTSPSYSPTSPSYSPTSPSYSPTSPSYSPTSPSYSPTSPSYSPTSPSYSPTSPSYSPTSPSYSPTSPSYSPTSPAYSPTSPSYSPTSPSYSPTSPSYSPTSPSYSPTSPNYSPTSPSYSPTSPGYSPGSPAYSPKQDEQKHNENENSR
# Chain of DNA-directed RNA polymerases I, II, and III subunit RPABC2 (P20435 whole entry): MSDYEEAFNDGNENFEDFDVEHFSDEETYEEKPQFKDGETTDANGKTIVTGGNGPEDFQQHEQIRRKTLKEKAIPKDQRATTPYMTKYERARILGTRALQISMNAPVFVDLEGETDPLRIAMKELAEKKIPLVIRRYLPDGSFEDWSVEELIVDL
# Chain of DNA-directed RNA polymerase II subunit RPB9 (P27999 whole entry): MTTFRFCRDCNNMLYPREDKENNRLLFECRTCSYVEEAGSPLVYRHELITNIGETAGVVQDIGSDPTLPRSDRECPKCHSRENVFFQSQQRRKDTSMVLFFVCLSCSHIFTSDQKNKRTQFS
# Chain of DNA-directed RNA polymerases I, II, and III subunit RPABC1 (P20434 whole entry): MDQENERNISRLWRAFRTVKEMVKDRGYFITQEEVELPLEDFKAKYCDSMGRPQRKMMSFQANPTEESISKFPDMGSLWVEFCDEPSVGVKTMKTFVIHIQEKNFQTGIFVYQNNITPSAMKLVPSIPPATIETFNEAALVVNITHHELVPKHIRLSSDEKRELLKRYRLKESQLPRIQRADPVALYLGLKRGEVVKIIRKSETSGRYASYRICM
# Chain of DNA-directed RNA polymerase II subunit RPB2, P08518 (P08518 whole entry): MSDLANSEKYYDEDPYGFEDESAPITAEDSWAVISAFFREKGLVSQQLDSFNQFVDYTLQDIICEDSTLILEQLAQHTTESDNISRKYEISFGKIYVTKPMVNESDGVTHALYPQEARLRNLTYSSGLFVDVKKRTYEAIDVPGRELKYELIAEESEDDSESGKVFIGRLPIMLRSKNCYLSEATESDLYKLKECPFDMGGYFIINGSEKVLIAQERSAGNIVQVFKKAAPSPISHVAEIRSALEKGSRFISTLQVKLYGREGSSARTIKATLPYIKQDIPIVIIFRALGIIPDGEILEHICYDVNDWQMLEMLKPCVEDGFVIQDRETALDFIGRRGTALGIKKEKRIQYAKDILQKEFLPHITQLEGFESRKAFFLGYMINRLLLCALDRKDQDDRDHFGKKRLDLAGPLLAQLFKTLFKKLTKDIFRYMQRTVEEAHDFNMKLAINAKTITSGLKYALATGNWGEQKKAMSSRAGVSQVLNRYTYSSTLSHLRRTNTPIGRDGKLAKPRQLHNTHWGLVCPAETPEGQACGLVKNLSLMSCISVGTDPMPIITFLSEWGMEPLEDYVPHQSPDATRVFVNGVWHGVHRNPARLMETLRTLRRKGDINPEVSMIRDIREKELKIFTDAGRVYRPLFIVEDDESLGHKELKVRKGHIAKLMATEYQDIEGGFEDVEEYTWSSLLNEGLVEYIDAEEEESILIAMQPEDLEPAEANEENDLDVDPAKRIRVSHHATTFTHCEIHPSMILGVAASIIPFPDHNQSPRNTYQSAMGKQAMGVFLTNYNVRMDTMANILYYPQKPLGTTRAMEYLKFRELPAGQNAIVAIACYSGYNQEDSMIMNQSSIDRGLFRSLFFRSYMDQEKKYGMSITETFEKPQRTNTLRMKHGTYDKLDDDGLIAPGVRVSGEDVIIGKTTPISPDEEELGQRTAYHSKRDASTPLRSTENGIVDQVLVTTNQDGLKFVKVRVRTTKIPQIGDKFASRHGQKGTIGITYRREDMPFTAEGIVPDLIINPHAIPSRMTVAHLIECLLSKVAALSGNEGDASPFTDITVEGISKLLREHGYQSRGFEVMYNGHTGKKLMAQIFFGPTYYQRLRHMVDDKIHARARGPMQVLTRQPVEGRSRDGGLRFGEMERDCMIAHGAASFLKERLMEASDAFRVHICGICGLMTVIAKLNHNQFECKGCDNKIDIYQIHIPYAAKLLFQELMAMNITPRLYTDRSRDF
# Chain of DNA-directed RNA polymerase II subunit RPB11 (P38902 whole entry): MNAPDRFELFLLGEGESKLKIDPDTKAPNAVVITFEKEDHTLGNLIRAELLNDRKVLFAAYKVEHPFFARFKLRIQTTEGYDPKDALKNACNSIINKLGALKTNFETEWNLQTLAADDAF
substance,measurement,setting,value
"DNA-directed RNA polymerase II subunit RPB1, P04050",listed as a hit,[1],yes
same,listed as a hit,[2],yes
same,listed as a hit,[3],yes
same,listed as a hit,[4],yes
same,listed as a hit,[5],yes
"DNA-directed RNA polymerase II subunit RPB2, P08518",listed as a hit,[6],yes
"DNA-directed RNA polymerase II subunit RPB4, P20433",listed as a hit,[7],yes
"DNA-directed RNA polymerases I, II, and III subunit RPABC1, P20434",listed as a hit,[4],yes
